Assay outcomes as filed in PubChem.
Shown are actives, neighbours in structure and some others; about 11% of the full set was active somewhere.
PNC assembly inh = perinucleolar compartment assembly inhibition | PC3M PTB-GFP, PNC prevalence imaging, 16 h; stronger effect = lower value | activity change (PNC), negative = inhibition, % at 10 µM | 3.1% of 140,000 active | AID 2417;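 active = readout at or below -70, meaning at least 70% loss of cells showing the perinucleolar compartment, a nuclear body marking cancer cells; inconclusive = readout between -30 and a set limit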
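Compounds are pinned in duplicate onto adhered PC3M cells stably expressing GFP-tagged PTB and incubated 16 h at 37 C. Cells are then fixed, nuclei stained with Hoechst, and PNC-positive cells counted.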
ALDH1A1 inh = inhibitors of human aldehyde dehydrogenase 1A1 | P00352 | Purified ALDH1A1, NADH fluorescence, propionaldehyde substrate | Potency, µM (doses to about 75.3 µM), most hits filed as inhibitors | 7.3% of 220,000 active | AID 1030
HttQ103 aggreg = mutant huntingtin aggregation inhibition. 1.1% of 220,000 active. PC12 HttQ103-GFP aggregates, Acumen cytometry, 40 h. Potency, µM (highest dose often 46.1 µM), most hits filed as inhibitors; active = well fitted curve in the direction sought with a large enough effect; inconclusive = small, poorly fitted or top-dose-only effect, or another doubt; inactive = no such curve, though single readings can be large; an effect the other way counts as inactive or inconclusive; note: nearly all actives have a fitted effect of over 60% in size
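Aggregates are detected as GFP objects 1–25 µm with signal 6 STDEV over background in lysates of induced PC12 cells. These carry Huntingtin exon 1 with 103 glutamines fused to GFP under an ecdysone promoter; compounds titrated.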
RGS12 GoLoco inh = blocks human Gai1 binding to RGS12 GoLoco peptide, red readout | P63096 | Gai1:RGS12 GoLoco peptide FP, rhodamine, 10 min | Potency, µM (doses to about 61.6 µM), most hits filed as inhibitors | 0.44% of 230,000 active; active = well fitted inhibition curve with a large enough effect, not every such curve was filed as active; inactive = no such curve, though single readings can be large or run the other way; note: nearly all actives have a fitted effect of over 30% in size
HTT ATP protect = cytoprotection in Huntington HTT-Q103 PC12 cell model | PC12 HTT-Q103 induced, cytoprotection, ATP luminescence, 40 h | Potency, µM (top dose mostly 56.4 µM), usual class: activators | 0.14% of 230,000 active | AID 1471; active = well fitted curve in the direction sought with a large enough effect; inconclusive = small, poorly fitted or top-dose-only effect, or another doubt; inactive = no such curve, though single readings can be large; an effect the other way counts as inactive or inconclusive; note: nearly all actives have a fitted effect of over 45% in size
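Quantitative HTS on tebufenozide-induced (100 nM) PC12 cells expressing HTTQ103 exon 1–GFP; compounds tested as a concentration series; survival measured via cellular ATP.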
HPGD block = blocks human HPGD enzyme activity. 4.3% of 150,000 active. P15428. AID 894. purified HPGD, NADH fluorescence kinetic, PGE2 substrate. Potency, µM, hits mostly inhibitors
Target sequence (P15428 whole entry, looked up): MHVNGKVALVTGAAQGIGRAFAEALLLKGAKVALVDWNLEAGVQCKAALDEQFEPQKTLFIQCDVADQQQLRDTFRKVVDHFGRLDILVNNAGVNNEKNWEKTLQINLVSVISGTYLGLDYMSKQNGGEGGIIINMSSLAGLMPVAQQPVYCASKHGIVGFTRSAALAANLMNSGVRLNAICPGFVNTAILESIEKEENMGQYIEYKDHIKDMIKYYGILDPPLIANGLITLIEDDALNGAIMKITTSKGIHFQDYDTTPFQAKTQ
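20 nM HPGD preincubated 15 min at room temperature with compound in 50 mM Tris-HCl pH 8, 0.01% Tween 20. Started with 1 mM NAD+ and 30 uM prostaglandin E2; NADH fluorescence (360/450 nm) read 5 times over 30-s intervals, last minus first.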
Each line names hits and unclear results; the compound was inactive in the other large screens. Unless noted, calls come from the whole dose curve; as a rule, active = well fitted inhibition curve with a large enough effect (not every such curve was filed as active); inconclusive = small, poorly fitted or top-dose-only effect, or another doubt; inactive = no such curve, though single readings can be large or run the other way.

Cc1ccc(S(=O)(=O)Nc2cc(C(=O)N3CCC4(CC3)OCCO4)ccc2N2CCCCC2)cc1	ALDH1A1 inh 3.98µM
CCC(C)=O	ALDH1A1 inh inconclusive (no result: PNC assembly inh, HttQ103 aggreg)
CCCCCCn1c(N)c(C(=O)NCCN2CCOCC2)c2nc3ccccc3nc21	ALDH1A1 inh inconclusive, HttQ103 aggreg 31.6µM, HPGD block inconclusive
C[C@@]12CC(c3ccoc3)OC(=O)C1CC[C@@]1(C)C2C2C=C[C@@]1(O)C(=O)O2 (some centres undefined)	none (no result: PNC assembly inh, HttQ103 aggreg, HTT ATP protect)
O=C(c1ccc(CNS(=O)(=O)c2ccccc2)cc1)N1CCC2(CC1)OCCO2	ALDH1A1 inh 8.91µM, HttQ103 aggreg inconclusive, HPGD block inconclusive
COc1ccc(NC(=O)N2CCC3(CC2)CCN(C(=O)Oc2ccccc2)CC3)cc1	ALDH1A1 inh 10µM (no result: PNC assembly inh, HttQ103 aggreg)
CCCCCCn1c(O)c(C=NCCCn2ccnc2)c(=O)[nH]c1=O	none
Cc1cccc(CS(=O)(=O)Cc2ccc(C(=O)N3CCC4(CC3)OCCO4)o2)c1	ALDH1A1 inh 25.1µM
O=c1cccc2n1CC1CC2CN(CCO)C1 (centres undefined)	none (no result: PNC assembly inh, HttQ103 aggreg)
CCC(C)n1c(O)c(C(c2ccccn2)c2c(O)n(C(C)CC)c(=S)[nH]c2=O)c(=O)[nH]c1=S (centres undefined)	PNC assembly inh inconclusive, ALDH1A1 inh 7.08µM, HPGD block 31.6µM
O=C(O)[C@H]1C[C@@H]1[C@H](NP(=O)(c1ccccc1)c1ccccc1)c1ccccc1	PNC assembly inh -82.3
CCN1C[C@]2(C)CC[C@H](OC)[C@]34C5C[C@@H]6CC[C@@](O)(C5C(=O)O6)C(C13)[C@@H](OC(=O)c1ccccc1)C24	none (no result: PNC assembly inh, HttQ103 aggreg)
C[C@H]1C2C=C[C@H]1[C@@H](C(=O)O)[C@@H]2c1c2ccc(=O)c(O)c-2oc2c(O)c(O)ccc12	HPGD block 3.55µM (no result: PNC assembly inh, HttQ103 aggreg, HTT ATP protect)
COc1cccc(N2CCN(Cc3ccc(Cl)cc3)CC2)c1	ALDH1A1 inh 10µM
CS(=N)(=O)CC[C@@H](N)C(=O)O (some centres undefined)	HTT ATP protect inconclusive (no result: PNC assembly inh, HttQ103 aggreg)
CCNC(=O)[C@@H]1O[C@@H](n2cnc3c(N)ncnc32)[C@@H](O)[C@H]1O	none (no result: PNC assembly inh, ALDH1A1 inh, HttQ103 aggreg, RGS12 GoLoco inh, HPGD block)
N=c1c2c(n(Cc3ccc(Cl)cc3Cl)c3c1CCC3)CCCC2	HttQ103 aggreg 6.31µM
CN1[C@@H]2CC[C@H]1CC(OC(c1ccc(F)cc1)c1ccc(F)cc1)C2 (some centres undefined)	none (no result: PNC assembly inh, HttQ103 aggreg)
CCCCOCCCn1c(N)c(C(=O)OCCOC)c2nc3ccccc3nc21	ALDH1A1 inh inconclusive, HttQ103 aggreg 12.6µM, HPGD block inconclusive
CC1=C2[C@@H]3OC(=O)[C@H](C)[C@H]3CC[C@@]2(C)C=CC1=O	none (no result: PNC assembly inh, ALDH1A1 inh, HttQ103 aggreg, RGS12 GoLoco inh, HPGD block)
CN1C[C@@H](CNC(=O)OCc2ccccc2)C[C@H]2c3cccc4c3c(cn4C)C[C@@H]21	none (no result: PNC assembly inh, ALDH1A1 inh, HttQ103 aggreg, RGS12 GoLoco inh, HPGD block)
CCCCCn1c(N)c(C(=O)NCCN2CCOCC2)c2nc3ccccc3nc21	ALDH1A1 inh inconclusive, HttQ103 aggreg inconclusive, HPGD block inconclusive
O=C(c1ccc(CS(=O)(=O)c2ccc(Br)cc2)o1)N1CCC2(CC1)OCCO2	PNC assembly inh inconclusive
CC(=O)Nc1cc(C(=O)N2CCC3(CC2)OCCO3)ccc1Sc1ccc(F)cc1	ALDH1A1 inh 2.99µM (no result: PNC assembly inh, HPGD block)
CC(=O)N1CC2CC(C1)c1cccc(=O)n1C2 (centres undefined)	none (no result: PNC assembly inh, HttQ103 aggreg)
O=C(c1ccc(CS(=O)(=O)c2ccccc2)o1)N1CCC2(CC1)OCCO2	ALDH1A1 inh 22.4µM
CC(=O)Nc1ccccc1C(=O)OCC(=O)c1ccccc1Cl	none (no result: HTT ATP protect)
COc1cccc(N2CCN(Cc3cccc(Cl)c3)CC2)c1	none
C[C@@]12CC[C@H]3[C@@H](CC[C@H]4C[C@@H](O)CC[C@]43C)[C@H]1CC[C@@H]2C(=O)C[C@H](O)C(F)(F)F	none (no result: PNC assembly inh, HttQ103 aggreg)
CCCCCn1c(SCCCC)nc2c1c(=O)[nH]c(=O)n2C	ALDH1A1 inh 20µM, HPGD block 14.1µM
COC(=O)[C@H]1[C@@H](c2ccccc2)[C@@]2(c3ccccc3)Oc3ccccc3[C@@]1(O)[C@@H]2O	none (no result: PNC assembly inh, HttQ103 aggreg, RGS12 GoLoco inh, HPGD block)
